Data taken from PubChem BioAssay (NCATS).
Results filed as inconclusive are left out. Calls of active or inactive are those of the source. Calls come from the whole dose curve; as a rule, active = well fitted inhibition curve with a large enough effect; inconclusive = small, poorly fitted or top-dose-only effect; inactive = flat fitted curve, though single readings scatter.

Tests used:
Test in all cases: qHTS profiling for inhibitors of Plasmodium falciparum proliferation (AID 504749); note: nearly all actives have a fitted effect of over 60% in size
Conditions in all cases: P. falciparum in erythrocytes, SYBR Green DNA, 72 h; series mostly up to 28.7 µM
CP256 = test system: CP256
Procedure, shortened: (§1)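 P. falciparum-infected erythrocytes (0.3% parasitemia, 2.5% hematocrit final) were exposed to compounds for 72 h at 37 C in 5% CO2, then lysed with SYBR Green buffer overnight at room temperature; parasite DNA fluorescence was normalized to artemisinin and DMSO controls.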

CP260 = test system: CP260
Procedure, shortened: as §1

CP262 = test system: CP262
Procedure, shortened: as §1

CP265 = test system: CP265
Procedure, shortened: as §1

CP266 = test system: CP266
Procedure, shortened: as §1

CP268 = test system: CP268
Procedure, shortened: as §1

CP269 = test system: CP269
Procedure, shortened: as §1

CP286 = test system: CP286
Procedure, shortened: as §1

CP291 = test system: CP291
Procedure, shortened: as §1

CP297 = test system: CP297
Procedure, shortened: as §1

CP305 = test system: CP305
Procedure, shortened: as §1

CP315 = test system: CP315
Procedure, shortened: as §1

CP325 = test system: CP325
Procedure, shortened: as §1

CP329 = test system: CP329
Procedure, shortened: as §1

CP335 = test system: CP335
Procedure, shortened: as §1

DFO2036 = test system: DFO2036
Procedure, shortened: as §1

DIV14 = test system: DIV14
Procedure, shortened: as §1

DIV17 = test system: DIV17
Procedure, shortened: as §1

DIV30 = test system: DIV30
Procedure, shortened: as §1

Dd2 = test system: Dd2
Procedure, shortened: as §1

ECU = test system: ECU
Procedure, shortened: as §1

FAB9 = test system: FAB9
Procedure, shortened: as §1

GB4 = test system: GB4
Procedure, shortened: as §1

HB3 = test system: HB3
Procedure, shortened: as §1

ICS = test system: ICS
Procedure, shortened: as §1

JCK = test system: JCK
Procedure, shortened: as §1

N140 = test system: N140
Procedure, shortened: as §1

P93_24 = test system: P93_24
Procedure, shortened: as §1

P94_40 = test system: P94_40
Procedure, shortened: as §1

PAD = test system: PAD
Procedure, shortened: as §1

PC15 = test system: PC15
Procedure, shortened: as §1

PC26 = test system: PC26
Procedure, shortened: as §1

PC49 = test system: PC49
Procedure, shortened: as §1

SC27B = test system: SC27B
Procedure, shortened: as §1

TAB109 = test system: TAB109
Procedure, shortened: as §1

TAB113 = test system: TAB113
Procedure, shortened: as §1

TAB165 = test system: TAB165
Procedure, shortened: as §1

W2 = test system: W2
Procedure, shortened: as §1

Measured: Potency

C[N+]1([O-])[C@H]2CC[C@H]1CC(OC(=O)[C@@H](CO)c1ccccc1)C2 (stereo partly drawn)
inactive: all assays above
